Bioassay records: PubChem, Broad Institute
PglD DTNB: C. jejuni PglD acetyltransferase inhibitors, primary screen, biochemical, DTNB colorimetric, single point | inhibition, % at 12.5 µM | purified PglD enzyme, DTNB colorimetric CoA detection | UDP-N-acetylbacillosamine N-acetyltransferase PglD (Campylobacter jejuni) | AID 602405, 2012 | hit rate 0.098% among 360,000; in the data active means inhibition above about 16%, passing the limit was not always enough
ARNT TACC3 PPI: disruptors of ARNT/TACC3 protein interaction, primary screen, biochemical, AlphaScreen, single concentration; Transforming acidic coiled-coil-containing protein 3 (Homo sapiens), Q9Y6A5; AlphaScreen His-ARNT PAS-B/GST-TACC3 binding, luminescence; TACC3 fragment carries E629A point mutation; inhibition, % at 9.99 µM; hit rate 0.66% among 390,000;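 active means mean inhibition of replicates at least 50% and at least half of replicates each reaching 50%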;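 further: 0% = complete ARNT plus TACC3 wells and 100% = ARNT alone without TACC3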
C2C12 statin: suppressors of statin myotoxicity in C2C12 myotubes, primary screen, cell-based, single point, plate reader. C2C12 myotubes + simvastatin, ATP luminescence, 48 h; scaled: DMSO 0, geranylgeraniol control 100. rescue of ATP level, % at 7.49 µM. hit rate 0.78% among 330,000. AID 602340, 2012;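 active means mean ATP rescue above about 67%, or every replicate alone reaching that limit, limit read from the data, passing the limit was not always enough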;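 further: myotubes were challenged with 10 µM simvastatin during compound exposure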
F508del corr: F508del CFTR correction, initial screen, CFBE line, single point; CFBE cells, YFP halide quenching; stimulated with forskolin plus potentiator P3; % fluorescence drop versus neutral controls; activity (quench increase), % at 7.58 µM; hit rate 0.36% among 350,000;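 active means mean added fluorescence quench of at least 8% versus neutral control, with both replicates also reaching 8%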;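 further: cells transiently co-express mutant CFTR-F508del with the halide-sensitive YFP; corrector assay measuring rescue of mutant channel to the surface after 24 h compound exposure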
Numbers without * were called inactive; x = no result shown. This is a sample that favours compounds with a hit; in the whole collection about 1.4% have one here.

SMILES	PglD DTNB	ARNT TACC3 PPI	C2C12 statin	F508del corr
Cc1cccc2nc(-c3ccco3)c(Nc3ccccc3)n12	4	-2	24	-2
COc1ccc(C(=O)c2cc(OC)c(OC)c(OC)c2)cc1OC	x	x	-11	13*
Cc1ccc(S(=O)(=O)NCc2ccccc2)cc1C(=O)N1CC(C)CC(C)C1 (configuration not stated)	4	-13	7	8.3*
c1ccc(-c2cncnc2)nc1	5	-2	-12	1
COC(=O)C[C@H]1C[C@@H]2c3cc(NC(=O)Nc4ccc(OC)cc4)ccc3O[C@@H]2[C@H](CO)O1	12	3	2	0
C[C@H]1CN([C@@H](C)CO)C(=O)c2cc(NS(C)(=O)=O)ccc2O[C@@H]1CN(C)C(=O)Nc1ccc(F)cc1	-7	-18	3	-5
COc1c2c(nc3occc13)C(CC=C(C)C)(OC)C(O)CC2 (configuration not stated)	-2	-6	78*	x
COc1ccccc1C(=O)Nc1ccc2c(c1)OC[C@H](C)N(C)C[C@H](C)[C@@H](OC)CN(C)C2=O	0	-3	-14	3
CCC1(C)C2(C#N)C(N)=NC(OC)(OC)C12C#N (configuration not stated)	-1	2	72*	x
CCS(=O)(=O)N1CC(=O)N2[C@H](C1)[C@@H](c1ccc(C#CCC(C)C)cc1)[C@@H]2CO	x	x	x	10*
CC(=O)Oc1c(C)cc(Cl)cc1C(=O)Nc1ccc([N+](=O)[O-])cc1Cl	x	x	x	13*
C[C@@H]1CN([C@@H](C)CO)C(=O)c2cc(NC(=O)NC3CCCCC3)ccc2O[C@@H](C)CCCCO[C@H]1CN(C)CC1CCCCC1	-3	-4	-17	0
Cc1cc(C)cc(C(=O)NCC(=O)OCc2cc([N+](=O)[O-])cc3c2OCOC3)c1	x	-1	x	13*
C[C@@H]1CN([C@@H](C)CO)S(=O)(=O)c2ccc(-c3ccc(C#N)cc3)cc2O[C@H]1CN(C)Cc1cccc(F)c1	3	11	-69	8.0*
C[C@@H]1CN([C@@H](C)CO)C(=O)c2cc(NC(=O)CCCCCC(=O)Nc3ccccc3N)ccc2O[C@H]1CN(C)S(C)(=O)=O	x	x	x	0
O=C(O)c1cc(=S)nc[nH]1	7	73*	8	4
CCCOc1ccc(C(=O)NCc2ccco2)cc1	1	-9	-8	x
O=C(OCc1nc2ccccc2s1)c1cnccn1	x	0	132*	x
Cc1cc(Oc2ccccc2)nc(-c2ccccc2O)n1	-4	-5	104*	x
C#C[C@]1(O)CC[C@H]2[C@@H]3CCc4cc(OC5CCCC5)ccc4[C@H]3CC[C@@]21C	-2	-1	0	8.7*
CC1(C)CC(=O)C(C=NCCN2CCN(C(=S)Nc3ccc(F)cc3)CC2)=C(O)C1	1	5	65*	x
Cc1cc(C)c(S(=O)(=O)/N=C2/C=C(SCC(=O)O)C(=O)c3ccccc32)cc1C	x	74*	x	x
COc1ccccc1C(=O)Nc1ccc2c(c1)C(=O)N(C)[C@H]1CC[C@@H](CC(=O)NCCc3ccncc3)O[C@@H]1CO2	-1	0	-8	x
C[C@H](CO)N1C[C@H](C)[C@H](CN(C)C)Oc2ccc(NC(=O)CCCCCC(=O)Nc3ccccc3N)cc2CC1=O	4	-21	23	1
Cc1ccc2c(c1)NC(C(C)(C)C)CO2 (configuration not stated)	1	0	115*	x
SMILES	PglD DTNB	ARNT TACC3 PPI	C2C12 statin	F508del corr
CCOc1ccc(NC(=O)CN(Cc2ccccc2)S(C)(=O)=O)cc1	-7	-2	110*	x
O=C(N[C@H]1CC[C@@H](CCn2cc(Cc3ccccc3)nn2)O[C@@H]1CO)c1cnccn1	-1	x	-7	-1
O=C1CCCC2=C1C(c1ccco1)Nc1ccc3ccccc3c12 (configuration not stated)	3	-3	95*	x
Cc1ccc(C)c(NC(=O)CSc2cccc3cccnc23)c1	-2	-9	-5	1
COc1cccc(-c2ccc([C@@H]3[C@H](CO)N4C(=O)CN(C(=O)C5CCCC5)C[C@@H]34)cc2)c1	x	x	x	-1
Cc1[nH]n(-c2ccccc2)c(=O)c1C(C[N+](=O)[O-])c1ccc(Br)cc1 (configuration not stated)	x	48*	x	x
CCNc1nc(NCC)nc(N(C)N)n1	-2	70*	16	x
C[C@H](CO)N1C[C@H](C)[C@@H](CN(C)Cc2ccc(C(F)(F)F)cc2)Oc2ccc(NC(=O)Cc3cn(C)c4ccccc34)cc2C1=O	3	-1	34	2
Cc1ccc(N2CC(C(=O)Nc3ccc(N(C)C)cc3)CC2=O)cc1C (configuration not stated)	2	-15	148*	x
C[C@H](CO)N1C[C@H](C)[C@@H](CN(C)C(=O)Nc2ccc(C(F)(F)F)cc2)Oc2ccc(NC(=O)CCCCCC(=O)Nc3ccccc3N)cc2CC1=O	2	6	29	-3
COc1ccc(C(CCN2CCN(c3ccccc3)CC2)c2c(O)cc(OC)cc2OC)cc1 (configuration not stated)	1	8	11	0
C/C=C/c1ccc([C@@H]2[C@@H](CO)N(C(C)=O)C23CN(C(=O)c2cnccn2)C3)cc1	x	x	x	2
Cc1noc(C)c1S(=O)(=O)Nc1ccc2c(c1)CC(=O)N([C@@H](C)CO)C[C@H](C)[C@H](CN(C)Cc1ccncc1)O2	2	-3	10	-2
COCC(=O)N[C@H]1CC[C@@H](CC(=O)NCc2ccc(Cl)cc2)O[C@H]1CO	3	x	-4	4
COc1cc(NS(=O)(=O)c2ccc(Nc3nc(-c4ccccn4)cs3)cc2)nc(OC)n1	x	56*	x	-4
O=C(CSc1cccc2cccnc12)OCC(=O)c1ccccc1	-1	53*	1	x
Cc1cc2ncn(/N=C/c3cccnc3)c2cc1C	9	x	-7	x
COc1cccc2c1C(=O)c1c(O)c3c(c(O)c1C2=O)C[C@](O)(C(C)=O)C[C@H]3O[C@@H]1C[C@@H](N)[C@@H](O)[C@@H](C)O1	2	16	-151	31*
O=S(=O)(c1ccc(F)c(F)c1)N1CCCc2ccccc21	5	-1	7	1
Cc1cc2c(cc(C(=O)OC(C)C(=O)NCc3ccc(F)cc3)n2C)o1 (configuration not stated)	3	5	-6	29*
CCN(CC)c1ccc(NC(=O)Cn2cc3c(n2)CCC(C)C3)c(C)c1 (configuration not stated)	-2	49*	-3	0
CCc1nnc(N/N=C/c2ccc(O)c(OC)c2)n1N	2	0	0	1
O=C(Cc1n[nH]c(=O)c2ccccc12)NCc1ccc(Cl)cc1	0	x	4	1
COc1ccc2c3c([nH]c2c1)[C@H](CO)N(C(=O)C1CCC1)CC31CCN(C(=O)c2ccccn2)CC1	x	x	x	0
COc1ccc(S(=O)(=O)Nc2ccc3c(c2)C(=O)N([C@@H](C)CO)C[C@@H](C)[C@H](CN(C)C(=O)CCCN(C)C)OCCCC[C@@H](C)O3)cc1	-2	9	4	0
COc1ccc(S(=O)(=O)Nc2ccc3c(c2)C(=O)N([C@H](C)CO)C[C@H](C)[C@@H](CN(C)C(=O)Nc2c(C)noc2C)O3)cc1	-4	5	126*	-1
Cn1nnnc1N=N/C(=N/Nc1ccccc1)c1ccccc1	1	18	x	13*
